Test results as given in PubChem BioAssay AID488835 (Broad Institute, 2010).
Out of some 1,400 compounds screened, about 140 (10%) were called active.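 The calls were made as follows: active = Half-maximal inhibitory dose from the fit at or below ten times the top valid tested dose; inconclusive = Invalid fit, or flat curve showing 30 to 70% inhibition; inactive = the rest.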 Not all results are given here. Entries with a potency or affinity are not part of this list.

These compounds were tested against Lysine-specific demethylase 4C (Homo sapiens) (UniProt Q9H3R0) (assay: inhibition of JMJD2C H3K9me3 demethylation – biochemical, DELFIA europium, cherry-picked samples, dose response (AID 488835;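 also: signal is the H3K9me2 demethylation product detected by a dimethyl-specific antibody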)). Settings: GST-JMJD2C(1-420); series mostly up to 6 µM.
Chain of Lysine-specific demethylase 4C (Homo sapiens) (Q9H3R0 1-420 limits assumed): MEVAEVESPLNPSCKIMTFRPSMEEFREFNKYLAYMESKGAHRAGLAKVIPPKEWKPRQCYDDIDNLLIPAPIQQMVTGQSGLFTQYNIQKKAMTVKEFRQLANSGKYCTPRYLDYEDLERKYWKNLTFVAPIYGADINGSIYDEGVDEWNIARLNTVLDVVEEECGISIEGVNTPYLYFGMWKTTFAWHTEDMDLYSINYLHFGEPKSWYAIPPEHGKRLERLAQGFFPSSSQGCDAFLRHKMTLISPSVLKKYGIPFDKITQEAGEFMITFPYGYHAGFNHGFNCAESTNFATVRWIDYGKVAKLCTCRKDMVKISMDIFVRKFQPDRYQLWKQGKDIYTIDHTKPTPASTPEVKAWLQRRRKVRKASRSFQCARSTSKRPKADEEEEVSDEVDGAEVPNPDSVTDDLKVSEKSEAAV

outcome, inactive:
C[C@H](CO)N1C[C@H](C)[C@@H](CN(C)S(=O)(=O)c2cccs2)Oc2c(NC(=O)CCC(F)(F)F)cccc2C1=O
Cc1ccc(NC(=O)COC(=O)CCc2c[nH]c(=O)[nH]2)cc1
COc1cc([N+](=O)[O-])ccc1NC(=O)CSc1nccn1C
COc1ccc(OC)c(/C=C2\SC(=S)N(Cc3cccnc3)C2=O)c1
O=C(N1CCN(c2ccccc2)CC1)C12CC3CC(CC(C3)C1)C2
CSc1nsc(SCC(=O)Nc2c(C)n(C)n(-c3ccccc3)c2=O)n1
O=C(NNC(=O)c1ccc(SCC2CCCO2)c([N+](=O)[O-])c1)c1ccc(Cl)c([N+](=O)[O-])c1 (stereo not given)
CCCCC(=O)NC(NC(=S)N1CCOCC1)C(Cl)(Cl)Cl (stereo not given)
CC(C)(C)n1nc2c(c1NC(=O)c1ccc(Br)o1)CS(=O)C2 (stereo not given)
O=C(Nc1ccc(-c2nc3ncccc3o2)cc1)c1ccc(Br)o1
COc1ccc(S(=O)(=O)Nc2ccc3c(c2)C(=O)N([C@H](C)CO)C[C@H](C)[C@@H](CN(C)S(=O)(=O)c2c(C)noc2C)O3)cc1
COC(=O)CN1C(=O)[C@H]2[C@@H](/C=C/c3ccccc3)N3C(=O)CN(Cc4ccccn4)C(=O)[C@@]3(Cc3ccccc3)[C@H]2C1=O
COC(=O)c1ccc(/C=C/c2c(-c3ccc(OC)cc3)sc3ccccc23)cc1
COc1ccc2c(C(=O)CN3CCN(c4ccccc4)CC3)c[nH]c2c1
Cc1noc(C)c1C(=O)Nc1ccc2ccccc2c1
Cc1noc(C)c1NC(=O)N(C)C[C@H]1Oc2ccc(NC(=O)CCC(F)(F)F)cc2C(=O)N([C@H](C)CO)C[C@@H]1C
Fc1ccccc1OCCCCn1cncn1
CC(C)=CCN1CCN(Cc2cn[nH]c2C2CCCCC2)CC1CCO (stereo not given)
O=C(C[C@H]1C/C=C/CC[C@@H](Cc2ccc(F)cc2)C(=O)O[C@@H](c2ccccc2)CNC1=O)NCCO
CCOC(=O)C1CCN(S(=O)(=O)c2cc3c4c(c2)C(C)C(=O)N4CCC3)CC1 (stereo not given)
COc1ccc(NC(=O)NCCCCc2ccccc2)c(OC)c1
CCn1nc(C(=O)NNC(=O)COc2ccc(OC)cc2)c2ccccc2c1=O
O=c1nc(SCc2cccc(C(F)(F)F)c2)nc2ccccn12
Cc1cccc(NC(=S)N(CCN2CCOCC2)Cc2cc3cc4c(cc3[nH]c2=O)OCO4)c1
CNc1nc2c(c(=O)[nH]c(=O)n2C)n1CCCc1ccccc1
CCCCn1c(=O)[nH]c(=O)c2c1nc(-c1cc(Cl)c(OC)c(OC)c1)n2C
CCOC(=O)Cn1nc(C)c2c1CCCC2=O
CCC(NS(=O)(=O)c1cccs1)c1ccc(C)cc1 (stereo not given)
O=S1(=O)CCC(N=Nc2c(O)n(Cc3ccccc3)c3ccccc23)C1 (stereo not given)
Cc1ccccc1Cn1c2ccccc2c2cn[nH]c(=O)c21
C[C@H](N)c1nnc(SCC(=O)N(C)C)o1
COc1ccc(CCNC(=O)CSCc2n[nH]c(=O)[nH]2)cc1OC
CCOc1ccccc1Nc1ncnc2ccccc12
CCOC(=O)c1csc(N/N=C2\CCc3ccccc32)n1
COc1ccc(/C=N/N=C2\CC3CCC2(C)C3(C)C)cc1O (stereo not given)
Cc1cc(C)c(NC(=O)CS(=O)CC(=O)Nc2ccc(F)cc2F)c(C)c1 (stereo not given)
Cc1cccc2c1-c1sc(C(=O)Nc3cccc([N+](=O)[O-])c3C)cc1CO2
Fc1cccc(F)c1/C=N/N1CCOCC1
COc1cccc(CSc2nnc(C(F)(F)F)n2Cc2ccc(F)cc2)c1
O=C1CCCC2=C1C(c1ccc(OS(=O)(=O)c3ccc(Cl)cc3)cc1)C1=C(CCCC1=O)O2
O=C1c2ccc([N+](=O)[O-])cc2C(=O)N1Cc1cccnc1
COc1ccc(CCNC(=O)c2ccc(N3CCCCS3(=O)=O)cc2)cc1OC
O=C(NCCCN1CCCC1=O)c1cc(-c2cccnc2)nc2ccc(Cl)cc12
CCCC(=O)NC(c1cccs1)c1cc(Cl)c2cccnc2c1O (stereo not given)
COc1ccc(CN2CCNC(=O)C2CC(=O)NCc2csc(C(C)C)n2)c(OC)c1 (stereo not given)
Cc1ccc(C2=[N+]([O-])C(C)(C)CC2)cc1
O=C(/C=C/c1cccs1)NC1CCS(=O)(=O)C1 (stereo not given)
CCOC(=O)c1c(NC(=O)C2CCCO2)sc2c1CCC2 (stereo not given)
CC(C)(C)NC(=O)C1CCN(C(=O)c2ccc(Br)cc2)CC1
CC1=C(C#N)C(Nc2ccc(C)cn2)(C(F)(F)F)C(=O)N1 (stereo not given)
Cc1ccccc1C(=O)Nc1ccccc1C(=O)NC1CC1
Cc1csc(SCC(=O)Nc2ccccc2C)n1
N/C(=N\NC(=O)c1ccc(Cl)cc1)c1cnccn1
CCCc1c(NC(=O)Nc2ccc(F)cc2)cnn1-c1ccccc1
CC1CCN(c2ccc3c(c2)S(=O)(=O)c2cccc(C(=O)NC4CC4)c2C3=O)CC1
CCOC(=O)CCC(=O)NCc1ccc2c(c1)cc(C)n2C
CCN(c1ccc(NC(=O)CCNC(=O)c2ccco2)cc1)C(C)C
Cc1c(C2Nc3ccccc3NC3=C2C(=O)CC(C)(C)C3)cnn1C (stereo not given)
CCOc1cccc(SCc2noc(C(=O)NC(C)C)c2C(=O)O)c1
Cc1sc2ncnc(NCCCO)c2c1C
Cc1sc2c(c1C)C(=O)/C(=C\Nc1ccccn1)S(=O)(=O)N2C
CCN(C[C@H]1N[C@@](Cc2ccccc2)(C(=O)OC)[C@H]2C(=O)N(Cc3ccccc3)C(=O)[C@@H]12)S(=O)(=O)c1ccccc1
CCN(C[C@H]1N[C@@](CC)(C(=O)OC)[C@H]2C(=O)N(C)C(=O)[C@@H]12)S(=O)(=O)c1ccc(C(F)(F)F)cc1
Cc1ccc(-n2c3nc(=O)[nH]c(=O)c-3cc3c(C)nn(-c4ccccc4)c32)c(C)c1
O=C1CC2C(=O)NCCN2C(=NC(=O)c2ccccc2)N1 (stereo not given)
